PubChem BioAssay AID1745845 (National Center for Advancing Translational Sciences (NCATS), 2022)
“And” between values parts separate entries of the source, which are not always exact repeats. Equal values may be shown once. About 2,600 (0.72%) of roughly 360,000 compounds were called active. Roughly 5% stayed inconclusive and do not appear here. Calls follow the shape of the dose curve; as a rule, active = well fitted inhibition curve with a large enough effect; inconclusive = small, poorly fitted or top-dose-only effect; inactive = no such curve, though single readings can be large or run the other way. The list comes from a sample in which actives are over-represented; it also holds similar structures and randomly drawn compounds. More than one record can exist for a structure, and the calls need not agree.

Assay: Primary qHTS for Inhibitors of ATXN expression; also: nearly all actives have a fitted effect of over 55% in size
Conditions: HEK-293 ATXN2-luciferase reporter, luminescence, 24 h; series mostly up to 57 µM; activity change, negative = inhibition: at the top concentration
Method in brief: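 ATXN2-luciferase reporter cells (luciferase flanked by upstream and downstream ATXN2 gene portions) were treated 24 h at 37 °C with compounds at up to 57 uM. SteadyGlo luminescence gave expression; GF-AFC fluorescence gave viability.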
% is scaled to controls: 0 for no effect and ±100 for the full control effect; potency is read from the fitted curve at half-maximal effect.

Structure (SMILES) | activity change, negative = inhibition | Potency
CC(Oc1ccc(Br)cc1)C(=O)NC1CCCCCC1 (stereo unspecified) | -17.4% (inactive) | 
COc1ccccc1CNC(=O)NCc1noc2ccc(C)cc12 | -5.43% (inactive) | 
O=C(CN1C(=O)c2ccccc2S1(=O)=O)N1CCc2ccccc21 |  | 2.51 µM (active)
Cc1cc(Nc2cccc(C(F)(F)F)c2)nc2ccc(NC(=O)c3ccc(=O)[nH]c3)cc12 | -12.6% (inactive) | 
CC1CCCN(C(=O)CN2C(=O)c3ccccc3S2(=O)=O)C1 (stereo unspecified) | 2.01% (inactive) | 
COc1cc(OC)c2ccc(=O)oc2c1C(CCN1CCN(c2ccccc2)CC1)c1ccc2c(c1)OCO2 (stereo unspecified) | -17.9% (inactive) | 
Cc1c(Cl)cccc1NC(=O)C(=O)NCCc1csc2nc(-c3ccccc3F)nn12 | -5.63% (inactive) | 
CCN(CC)c1ccc(C2C(C(N)=O)=C(C)Nc3nc(SCc4ccccc4)nn32)cc1 (stereo unspecified) | -24.9% (inactive) | 
CCCCN1CC(COCc2ccccc2)OCCS1(=O)=O (stereo unspecified) | 7.62% (inactive) | 
Fc1ccc2[nH]c3c(N4CCSCC4)ncnc3c2c1 |  | 15.8 µM (active)
Cn1cc(C(=O)c2ccc(Cl)cc2Cl)cc1C(=O)NN | -21.5% (inactive) | 
Cc1cccc(N2CCN(C(=O)c3ccc4c(c3)CCN4S(=O)(=O)c3ccccc3)CC2)c1C | -26.9% (inactive) | 
CC(C)OCCCn1c(SCC(=O)c2ccccc2)nc2c(sc3ccccc32)c1=O | -1.85% (inactive) | 
Cc1nc(Nc2ccccc2C)c2cnn(C)c2n1 | -6.74% (inactive) | 
O=C(/C=C/Sc1ncn[nH]1)c1ccc(Cl)cc1 |  | 25.1 µM (active)
CCN(CC)CCOC(=O)c1ccc(NC(=O)CNC(=O)c2ccccc2)cc1 | 2.24% (inactive) | 
O=C(CSc1ncn[nH]1)Nc1ccc(Br)cc1Br | 20.4% (inactive) | 
CCCCCn1c(=O)[nH]c2cc(C(=O)NCCN(C)CCCC)ccc2c1=O | -7.68% (inactive) | 
Cc1ccc(C(NC(=O)C2CCN(CCOc3ccc(Cl)cc3Cl)CC2)c2ccccn2)cc1 (stereo unspecified) |  | 28.2 µM (active)
O=C(NCCCn1ccnc1)c1ccccc1F | -4.04% (inactive) | 
O=C(N/N=C/c1ccccn1)C12CC3CC(CC(C3)C1)C2 | -2.2% (inactive) | 

Structure (SMILES) | activity change, negative = inhibition | Potency
CCCCN(CCCC)CCC(O)c1cc2c(Cl)cc(Cl)cc2c2cc(C(F)(F)F)ccc12 (stereo unspecified) |  | inactive and 31.6 µM (active)
Cc1cc(Br)ccc1NC(=O)Cn1cnc2sc(C)c(S(=O)(=O)N3CCN(C)CC3)c2c1=O | 12.6% (inactive) | 
N#C/C=C/N1CCN(Cc2ccc3c(c2)OCO3)CC1 | 12.5% (inactive) | 
C=CCn1c(C)cc(C(=O)CN2C(=O)c3ccccc3C2=O)c1C |  | 7.08 µM (active)
Cc1ccc(/C=N/NC(=O)C2=NNC(c3ccccc3)(c3ccccc3)C2)c(O)c1 |  | 3.16 µM (active)
COc1cccc2[nH]c(C(=O)NCCc3ccccc3)cc12 | 32.6% (inactive) | 
CC1=CC(C)(C)Nc2ccc(OC(=O)C(Cc3ccccc3)N3C(=O)C4CCCCC4C3=O)cc21 (stereo unspecified) | -33.8% (inactive) | 
COc1ccc(CCNC(=O)CCCn2c(=O)c3ccccc3n(Cc3ccc(C)cc3)c2=O)cc1OC | 13.5% (inactive) | 
CCc1ccc(CNC(=O)C2CCN(c3nnc(C)c4c(C)n(-c5ccc(C)cc5)nc34)CC2)cc1 |  | 31.6 µM (active)
Cc1nnc(C(=O)NC(C)(C)c2nc(C(=O)NCc3ccc(F)cc3)c(O)c(=O)n2C)o1 | 3.13% (inactive) | 
CCc1nc2c(OCc3ccc(Cl)cc3Cl)cccn2c1N(C)C(=O)C(C)C |  | 28.2 µM (active)
Cc1cn(C)c(CC(=O)NCc2ccc(Cl)cc2)c1C(=O)O | 12.4% (inactive) | 
COc1cccc(NC(=O)c2ccc3nc(CCc4ccccc4)oc3c2)c1 | 15.2% (inactive) | 
Cc1cccc(Nc2nc(C)nc(N)c2S(=O)(=O)c2ccccc2)c1 | 0.325% (inactive) | 
C[C@H]1C[C@H]2[C@@H]3CCC4=CC(=O)C=C[C@]4(C)[C@@H]3C(=O)C[C@]2(C)[C@@]1(O)C(=O)CO | -1.21% (inactive) | 
CC1(C)OC(=O)C2=C(C[C@@H](C3CCCCC3)O[C@@H]2c2ccc(Cl)cc2)O1 | -15.8% (inactive) | 
COc1ccc(NC(=O)CCC(=O)Nc2cc(OC)c(NC(=O)c3ccco3)cc2OC)c(OC)c1 | -5.94% (inactive) | 
Cc1cc(C)c2nc3nc(C)cc(C)c3c(N)c2c1 |  | 25.1 µM (active)
CCCOc1ccc(C(=O)C(CCC(CNCC)C(=O)c2ccc(OCCC)cc2)CNCC)cc1 (stereo unspecified) |  | 17.8 µM (active)
CC(=O)NC(c1cccs1)c1cc(Br)c2cccnc2c1O (stereo unspecified) |  | 5.01 µM (active)
CCN1CCN(C(=O)N[C@@H](C(=O)N[C@@H]2C(=O)N3[C@@H]2SC(C)(C)[C@H]3C(=O)O)c2ccccc2)C(=O)C1=O | 6.23% (inactive) | 

Structure (SMILES) | activity change, negative = inhibition | Potency
CC(C)Cn1c(C2CC(=O)N(c3ccccc3Cl)C2)nc2ccccc21 (stereo unspecified) | 0.8% (inactive) | 
Cc1cc(C(C)(C)C)cc(C)c1N | -8.09% (inactive) | 
CCOc1cc(C2C(C(=O)Nc3ccc(OC)cc3)=C(C)Nc3nc(SC)nn32)ccc1O (stereo unspecified) | 0% (inactive) | 
Fc1ccc(-n2ncc3c(Nc4ccc(Oc5ccccc5)cc4)ncnc32)cc1 | 17.8% (inactive) | 
CN(CC(=O)Nc1ccccc1F)S(=O)(=O)c1ccc2c(c1)c(=O)n(C)c(=O)n2C | 1.48% (inactive) | 
Cc1ccccc1Cn1nc(C)c(NC(=O)c2cc(-c3ccc(F)cc3)on2)c1C | -0.902% (inactive) | 
CC(=O)OC[C@@H]1O[C@@H](n2ccc(=O)[nH]c2=O)[C@H](OC(C)=O)[C@H]1OC(C)=O | -15.2% (inactive) | 
NC(=O)C1(Nc2ccccc2Cl)CCCC1 | -7.8% (inactive) | 
COc1cccc(NC(=O)c2csnn2)c1 | 20.7% (inactive) | 
COC(CCN(C)C)(c1ccccc1)c1ccccc1 | 6.23% (inactive) | 
COc1ccc2c(c1)c(=Cc1ccc(N(C)C)cc1)c1cc(-c3ccccc3)[n+](C)n12 |  | 8.91 µM (active)
CCNC(=O)c1cc2n(n1)CCCN(Cc1ccc(C)cc1)C2=O | -4.43% (inactive) | 
CC(C)(O)C(=O)NN(C(=O)c1ccccc1)c1cccc(Br)c1 | -5.23% (inactive) | 
CCCn1c2ccccc2c2cnn(CC(=O)NCCCN3CCCCC3CC)c(=O)c21 (stereo unspecified) | -19.6% (inactive) | 
CCC1=Nc2cc(C(=O)NCCCOC(C)C)ccc2Sc2ccc(C)cc21 | -5.7% (inactive) | 
CCOC(=O)Cn1c(=O)n(-c2ccccc2OC)c2nc(-c3cccc(F)c3)nc(C(N)=O)c21 | -23.1% (inactive) | 
CC(=O)O[C@]1(C(C)=O)CC[C@@H]2[C@@H]3C[C@H](C)C4=CC(=O)CC[C@]4(C)[C@H]3CC[C@@]21C | 11.3% (inactive) | 
COc1ccc(C(O)c2nc(-c3ccc(OC)nc3)cs2)cc1 (stereo unspecified) | 5.41% (inactive) | 
CC(C)(C)OC(=O)N1CCC(c2c(C(=O)Nc3ccc4c(c3)OCO4)cnn2-c2ccccc2)CC1 | -3.01% (inactive) | 
